# PLC-beta3 inh = inhibitors of human phospholipase C beta3 | Purified PLC-beta3, fluorogenic substrate, fluorescence | inhibition, % at 12.2 µM | Q01970 | 370,000 tested, 0.18% active; in the data active = inhibition above about 11%;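 also: 0% = median of compound wells on plate and 100% = full blocker control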
# Target sequence (Q01970 whole entry, looked up): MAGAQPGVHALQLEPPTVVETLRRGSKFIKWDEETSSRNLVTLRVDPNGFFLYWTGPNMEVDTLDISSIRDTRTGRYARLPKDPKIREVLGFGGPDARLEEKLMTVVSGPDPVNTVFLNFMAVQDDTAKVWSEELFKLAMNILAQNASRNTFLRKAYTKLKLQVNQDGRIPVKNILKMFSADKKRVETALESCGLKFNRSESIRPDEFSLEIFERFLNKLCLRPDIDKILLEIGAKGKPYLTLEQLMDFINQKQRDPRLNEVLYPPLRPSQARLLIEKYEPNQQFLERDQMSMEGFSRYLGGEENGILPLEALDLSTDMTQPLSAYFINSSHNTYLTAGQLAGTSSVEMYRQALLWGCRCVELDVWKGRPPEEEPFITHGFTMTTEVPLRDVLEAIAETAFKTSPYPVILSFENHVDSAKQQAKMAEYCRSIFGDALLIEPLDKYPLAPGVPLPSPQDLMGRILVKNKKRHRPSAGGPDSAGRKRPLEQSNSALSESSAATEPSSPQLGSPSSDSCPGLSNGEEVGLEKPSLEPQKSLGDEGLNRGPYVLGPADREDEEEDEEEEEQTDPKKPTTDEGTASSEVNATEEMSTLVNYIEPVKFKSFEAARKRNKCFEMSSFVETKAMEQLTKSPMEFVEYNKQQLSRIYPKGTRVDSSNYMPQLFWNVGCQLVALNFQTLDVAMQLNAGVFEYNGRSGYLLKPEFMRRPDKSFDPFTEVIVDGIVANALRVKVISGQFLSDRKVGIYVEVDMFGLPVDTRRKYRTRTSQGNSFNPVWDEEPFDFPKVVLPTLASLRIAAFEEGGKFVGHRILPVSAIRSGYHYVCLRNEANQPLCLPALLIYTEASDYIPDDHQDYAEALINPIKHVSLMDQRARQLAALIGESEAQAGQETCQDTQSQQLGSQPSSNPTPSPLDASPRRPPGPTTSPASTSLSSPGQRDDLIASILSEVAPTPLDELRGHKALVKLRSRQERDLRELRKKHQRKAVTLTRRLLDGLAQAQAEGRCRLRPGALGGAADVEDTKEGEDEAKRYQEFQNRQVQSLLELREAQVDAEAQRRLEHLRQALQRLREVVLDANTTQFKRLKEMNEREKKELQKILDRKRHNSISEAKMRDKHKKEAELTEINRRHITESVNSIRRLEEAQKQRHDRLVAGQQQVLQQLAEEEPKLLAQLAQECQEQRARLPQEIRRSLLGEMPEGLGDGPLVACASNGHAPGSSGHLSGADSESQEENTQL
# bovine MsrA act = activates bovine MsrA enzyme. AID 602163. activation, % at 10.6 µM. purified bovine MsrA, absorbance read-out. 360,000 tested, 0.3% active; in the data active = activation above about 7.5%;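 also: 0% = vehicle and 100% = reference activator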
# PLC-gamma1 inh = blocks human PLC-gamma1 enzyme activity; purified PLC-gamma1, fluorogenic substrate, fluorescence; inhibition, % at 12.2 µM; 370,000 tested, 0.84% active; P19174; in the data active = inhibition above about 9.5%
# MsrA inh = inhibitors of bovine MsrA | purified bovine MsrA, absorbance read-out | inhibition, % at 15.5 µM | 360,000 tested, 0.75% active;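 also: 0% = vehicle wells with enzyme and 100% = reference inhibitor wells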
# MsrA conf = bovine MsrA inhibition, confirmed. shares compounds with MsrA inh. purified bovine MsrA, absorbance read-out. inhibition, % at 15.5 µM. 2,300 tested, 41% active;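 also: coupled to thioredoxin reductase with NADPH and selenocystamine and DMSO as substrate; 0% = vehicle only and 100% = full effect of reference inhibitor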
# * = called active by the depositor; i = inactive; · = no result given. Compounds with a hit are over-represented: about 1.9% of the library has one in this group of screens. Rule as the data show it, unless noted: active = inhibition above about 4.5%; inactive = the rest.
SMILES,PLC-beta3 inh,bovine MsrA act,PLC-gamma1 inh,MsrA inh,MsrA conf
O=C(ON=C1CCN(S(=O)(=O)c2ccccc2)CC1)c1ccc(F)cc1,7,2,5,1,·
COC(=O)c1cc(-c2cccc(C(C)C)c2)c(=O)n2c1CCC2,-16,·,-11,·,·
CCCCOc1ccc(C(=O)N/C(=C/C=C/c2ccccc2)C(=O)O)cc1,-4,-2,5,6.8*,3
CC1(C)CC(=O)C(C=Nc2ccc3[nH]ncc3c2)=C(O)C1,-45,-10,-30,5.6*,4.8*
O=C(c1ccccc1)N(c1ccccc1)c1nccc2ccccc12,-1,0,-2,0,·
CC1CC1C(=O)OCC(=O)Nc1ccc(N=Nc2ccccc2)cc1 (stereo unspecified),4,-6,5,3,·
CCCCCc1c(-c2cccc(OC)c2)ncn1CCc1ccccc1OC,-1,-2,4,21*,18*
CC(C)CC1O[C@@H](C)[C@@H]2CN3CCc4c([nH]c5ccccc45)[C@@H]3C[C@@H]2N1C (stereo partly specified),-69,·,-59,0,·
Cc1nn(-c2ccccc2)c2sc(C(=O)N3CCN(S(=O)(=O)c4ccc(Br)s4)CC3)cc12,1,·,-3,·,·
COc1cc(/C=N/NC(=O)c2ccc3c(c2)OCO3)ccc1O,-50,-4,-28,6.3*,4
N#Cc1c(-c2ccc(Cl)cc2)c(C#N)c(=O)n(N)c1N,-11,-4,-7,4.9*,3
COc1ccc(S(=O)(=O)N2CCCCCC2)c2ccccc12,1,·,2,·,·
C/C(=N\Nc1ccc(C#N)cc1[N+](=O)[O-])c1ccc(O)cc1,-4,-4,4,16*,17*
CN(C)c1ncnc2c1ncn2[C@H]1CN(Cc2ccc(-c3ccccc3)cc2)C[C@@H](CO)O1,-1,-2,1,1,·
C(=C\c1ccccn1)/c1ccccn1,-2,-2,8,1,·
Cn1c(=O)c2c(nc(N/N=C/c3cccs3)n2C)n(C)c1=O,-18,-3,-14,4.9*,5.7*
Cc1c(=O)n(OCc2ccccn2)c2ccccc2[n+]1[O-],-28,-3,-27,4.9*,1
CCOC(=O)c1nn(-c2ccc(C)cc2)cc1O,-6,-5,-4,1,·
COc1ccc(-c2nc(=S)c3c(n2CCN2CCOCC2)CC(C)(C)OC3)cc1,-8,-12,0,4.9*,4
O=C(O)CSc1cc(NS(=O)(=O)c2cccc([N+](=O)[O-])c2)c2ccccc2c1O,-14,3,-2,20*,-1
CCC(C)c1ccccc1NC(=O)COC(=O)C1=NN(c2ccccc2)C(=O)CC1 (stereo unspecified),-1,-4,0,39*,30*
O=C(COC(=O)C1(c2ccc(F)cc2)CCCC1)Nc1ncc(C(F)(F)F)cc1Cl,0,3,0,0,·
CCN1C(C(=O)Nc2cc(C)on2)=C(O)c2ccccc2S1(=O)=O,-41,-5,-36,5.1*,2
O=c1[nH]c(-[n+]2ccccc2)c(/C=N/N=C(\[O-])c2ccccc2)s1,-6,-7,7,5.0*,5.2*
Cc1[nH]c2ccccc2c1/C=N/NC(=O)c1ccc(N)cc1,-28,-5,-16,5.5*,4.7*
SMILES,PLC-beta3 inh,bovine MsrA act,PLC-gamma1 inh,MsrA inh,MsrA conf
N#C/C(=C/c1ccc(CNS(=O)(=O)c2ccccc2)o1)C(=O)NCc1ccccc1,1,-3,-3,4.8*,4
Cc1cnc(CN(C)C(=O)C2CCC(=O)N(CCc3ccccc3)C2)[nH]1 (stereo unspecified),-2,-13,4,-1,·
O=c1ccsc2ccccc12,3,-2,1,1,·
COc1ccc(CCNC(=O)C(=O)NN=C2CCCCCCC2)cc1OC,-6,-2,-1,1,·
O=C(N/N=C/c1ccc2c(c1)OCO2)c1cccs1,-33,-10,-30,6.1*,5
COC(=O)c1c(-c2c(Cl)cccc2Cl)noc1C(=O)NN,-13,-1,-2,-1,·
CNc1snc(C)c1C(=O)OC(C)C(=O)Nc1cccc(OC)c1 (stereo unspecified),-6,-10,1,-1,·
CC1CCCC(NC(=O)c2cc(S(=O)(=O)N3CCCCC3)c[nH]2)C1C (stereo unspecified),1,-6,-1,3,·
CCOC(=O)C1=CCN(S(C)(=O)=O)C1c1ccc(Cl)cc1 (stereo unspecified),3,·,1,0,·
Cc1ccsc1/C=N/n1c(C2CCCCC2)n[nH]c1=S,0,-4,0,11*,6.1*

# Source: PubChem
